Sampled rows, rich in hits. Any-hit rate of the full collection: about 1.9%.
Pin1 inhibitor – inhibitors of human Pin1; Q13526; Pin1 FP peptide displacement, HiFluor488, 10 min; Potency, µM (series often up to 115 µM), without a hit: at the highest dose activity, negative = inhibition, hits mostly inhibitors; 390,000 compounds, 0.009% hits; AID 504891; active means well fitted inhibition curve with a large enough effect in the polarisation, with a control signal flat, not every such curve was filed as active; inconclusive means small, poorly fitted or top-dose-only effect, or effect the other way, or a change in a side signal; inactive means no such curve, though single readings can be large or run the other way; the % refers to the polarisation; further: potency means the concentration at half of the fitted maximal effect; on the % scale 0 is the no-effect control and ±100 the full control effect
a7 integrin act – activates integrin-mediated alleviation for muscular dystrophy; Potency, µM (doses to about 38.3 µM), for the others: at the highest dose activation, hits mostly activators; alpha7betagal myoblasts, beta-gal FDG fluorescence, 48 h; AID 624291; 350,000 compounds, 0.064% hits;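 further: potency means the concentration at half of the fitted maximal effect; 100% = response of the positive control SU9516; nearly all actives have a fitted effect of over 60% in size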
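alpha7betagal+/- myoblasts (passage 13, 250/well) treated 48 h at 37C with compounds at 1:260 dilution of DMSO stock. Lysed, then beta-galactosidase activity read as FDG fluorescence (ex 480/em 540) after 30 min, with pre-read for autofluorescence.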
IL2 activator – IL-2 activation; IL-2 activation reporter assay, cell-based qHTS; stimulated with anti-CD3/CD4/CD28 beads; in transgenic mouse T cells; activation, % (series mostly up to about 46 µM); 360,000 compounds, 0.065% hits; AID 652025; in the data active means activation above about 50%; inconclusive means mostly about 30% to 49%; further: 0% is about no effect
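Quantitative HTS in unstimulated transgenic mouse T cells, with memory T cells as non-tolerant control and PMA/ionomycin as tolerance-bypass control. Compound pretreatment lasted 60 minutes before 18 h bead stimulation; EGFP/DsRed fluorescence read.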
PKM2 act – PKM2 (human) enzyme activation; Potency, µM (doses to about 57.5 µM), without a hit: top-dose activation, usual class: activators; 260,000 compounds, 0.34% hits; purified PKM2, Kinase-Glo ATP luminescence, activation; response scale: 0% is enzyme alone, no compound; further: potency means the concentration at half of the fitted maximal effect; on the % scale 0 is the no-effect control and ±100 the full control effect; nearly all actives have a fitted effect of over 55% in size
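hPK-M2, >95% pure; 0.1 mM ADP / 0.5 mM PEP final; imidazole pH7.2 buffer w/ 7 mM MgCl2, 50 mM KCl; 1 h RT; Kinase-Glo lum. Intermediate enzyme activity for dual inhibitor/activator qHTS.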
ClpP mod – qHTS Assay for Activators of ClpP | ATP-dependent Clp protease proteolytic subunit (Bacillus subtilis (strain 168)), P80244 | purified B. subtilis ClpP, FRET peptide cleavage, 20 min | Potency, µM (highest dose often 57.5 µM), for inactives: at the highest dose activity change, negative = active | 340,000 compounds, 1.9% hits | AID 651965, 2013; active means well fitted falling curve with a large enough effect; inconclusive means small, poorly fitted or top-dose-only effect; inactive means no such curve, though single readings can be large or run the other way; further: potency means the concentration at half of the fitted maximal effect; the source files actives as falling curves though it sought activators and does not explain the sign; nearly all actives have a fitted effect of over 65% in size
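FRET quenching reversal measured ClpP activation: 10 microg/mL B. subtilis ClpP at pH 8 with the FRET-FV decapeptide, read at 430 nm after 320 nm excitation. The 20-min minus 0-min signal was scaled between DMSO/no-enzyme wells and ADEP (5.8 microM final).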
USP2a inh – blocks human ubiquitin-specific protease USP2a | O75604 | USP2 core, Ub-CHOP2 coupled fluorogenic reporter, 485/531 | Potency, µM (highest dose often 38.3 µM), without a hit: top-dose activity change, negative = inhibition, most hits filed as inhibitors | 330,000 compounds, 0.01% hits | AID 463254;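 further: potency means the concentration at half of the fitted maximal effect; plate controls were DMSO wells for no effect and full inhibition by NEM control for full effect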
Target sequence (O75604 whole entry, looked up): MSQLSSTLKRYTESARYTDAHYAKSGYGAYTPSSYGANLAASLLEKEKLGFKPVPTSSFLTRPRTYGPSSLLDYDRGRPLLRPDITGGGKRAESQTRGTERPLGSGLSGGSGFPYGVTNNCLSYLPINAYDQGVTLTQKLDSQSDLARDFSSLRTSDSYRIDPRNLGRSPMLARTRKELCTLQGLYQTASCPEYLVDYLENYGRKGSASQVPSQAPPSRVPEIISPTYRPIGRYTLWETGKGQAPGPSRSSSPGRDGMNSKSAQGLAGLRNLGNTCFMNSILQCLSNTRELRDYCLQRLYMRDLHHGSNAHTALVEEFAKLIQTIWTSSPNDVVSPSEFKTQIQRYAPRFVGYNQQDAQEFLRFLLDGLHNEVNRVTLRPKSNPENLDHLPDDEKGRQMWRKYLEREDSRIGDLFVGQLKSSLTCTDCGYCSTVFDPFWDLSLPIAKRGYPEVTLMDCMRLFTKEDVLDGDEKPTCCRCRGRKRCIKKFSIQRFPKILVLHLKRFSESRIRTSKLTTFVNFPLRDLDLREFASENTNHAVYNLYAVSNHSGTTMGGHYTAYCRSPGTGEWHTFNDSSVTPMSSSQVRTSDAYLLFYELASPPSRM
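USP2 core (10nM final) preincubated 30min RT with compound in 20mM Tris-HCl pH 8.0, 2mM CaCl2, 2mM beta-mercaptoethanol, 0.05% CHAPS; 25nM Ub-CHOP2 plus 25nM reporter substrate added, fluorescence (Ex485/Em531) read after 60min.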
ClpP inh valid – Bacillus subtilis ClpP inhibition, validated hit; shares compounds with ClpP mod; purified B. subtilis ClpP, FRET-FV substrate cleavage, 20 min; Potency, µM (series often up to 57.5 µM), inactives show at the top dose activity change, negative = inhibition, most hits filed as inhibitors; 470 compounds, 40% hits; AID 743245; further: potency means the concentration at half of the fitted maximal effect; on the % scale 0 is the no-effect control and ±100 the full control effect; nearly all actives have a fitted effect of over 70% in size
Active calls of the source: *; ? = inconclusive; . = no result shown. Unless noted, the call rests on the fitted dose curve; in most records, active means well fitted curve in the direction sought with a large enough effect; inconclusive means small, poorly fitted or top-dose-only effect, or another doubt; inactive means no such curve, though single readings can be large; an effect the other way counts as inactive or inconclusive.

SMILES	Pin1 inhibitor	a7 integrin act	IL2 activator	PKM2 act	ClpP mod	USP2a inh	ClpP inh valid
Cc1cc(OCc2ccc([N+](=O)[O-])cc2)c2c3c(c(=O)oc2c1)CCCC3	-6.8%	10.8%	1.0	-12.0%	-0.2%	-5.8%	.
CCOC(=O)c1ccc(N2C(=O)c3n[nH]c(-c4cccs4)c3C2c2ccc(OC)cc2OC)cc1 (centres undefined)	9.1%	.	.	.	?	.	.
CNC(=O)Oc1ccc(-c2cn3cc(Cl)ccc3n2)cc1	0.1%	-17.0%	-0.5	-13.6%	8.91µM*	2.1%	?
Cc1cc(OCc2nn[nH]n2)c2c3c(c(=O)oc2c1)CCCC3	-0.6%	20.2%	-0.6	-3.0%	6.31µM*	3.2%	27.3µM*
COc1ccccc1NC(=O)c1oc2ccccc2c1NC(=O)c1ccccc1C(F)(F)F	1.3%	.	.	.	206.4%	.	30.6µM*
O=C(Nc1ccc2oc(-c3cccnc3)nc2c1)c1ccc(-c2cccc(Cl)c2)o1	55.7%	.	.	.	4.3%	.	.
CCCNc1oc(-c2cccc3ccccc23)nc1C#N	2.1%	4.6%	3.7	-3.7%	28.2µM*	1.8%	.
CN(C)c1ccc(CN2CCc3nc(N4CCN(c5ccccn5)CC4)ncc3C2)cc1	?	.	.	.	6.4%	.	.
